In test [1] the target is Thyrotropin-releasing hormone receptor (Homo sapiens) (UniProt P34981). Description: qHTS assay to identify small molecule agonists of the thyrotropin-releasing hormone receptor (TRHR) signaling pathway (AID 1346891; calls by dose curve; further: series mostly up to about 58 µM). In a few lines: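 TRHR-expressing HEK293 cells were plated 18 h at 37 °C/5% CO2, loaded with calcium dye 2 h at 37 °C, then given compound in DMSO; fluorescence was read kinetically for 3 min at 1 s intervals.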
Thyrotropin-releasing hormone receptor (Homo sapiens), sequence (P34981 whole entry, looked up): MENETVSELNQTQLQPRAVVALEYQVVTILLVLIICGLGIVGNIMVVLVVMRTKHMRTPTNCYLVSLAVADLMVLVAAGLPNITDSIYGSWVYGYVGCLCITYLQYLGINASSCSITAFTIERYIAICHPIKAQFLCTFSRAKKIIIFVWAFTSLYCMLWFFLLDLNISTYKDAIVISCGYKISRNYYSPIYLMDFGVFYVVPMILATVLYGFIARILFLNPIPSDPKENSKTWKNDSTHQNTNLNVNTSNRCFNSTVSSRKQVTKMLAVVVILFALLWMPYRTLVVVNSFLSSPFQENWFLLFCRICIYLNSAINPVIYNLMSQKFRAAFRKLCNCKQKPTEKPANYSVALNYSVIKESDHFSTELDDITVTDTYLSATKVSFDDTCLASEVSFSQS
(In general: qHTS replaces the single test concentration by a dilution series.)

Test [2] in a line: Human pregnane X receptor (PXR) small molecule agonists, qHTS cell viability counter screen (AID 1346977). Further: nearly all actives have a fitted effect of over 50% in size. The method, boiled down:
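PXR-Luc HepG2 cells in medium with 5% charcoal-stripped FBS were pre-incubated 5hr, then exposed to compounds for 24hr at 37C. Viability was read in the same wells by CellTiter-Fluor fluorescence, reagent added after 23hr with a 1hr incubation.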

A short description of test [3]: Caspase-3/7 induction in HepG2 cells by small molecules, qHTS assay (AID 1346978). Further: nearly all actives have a fitted effect of over 15% in size. In a few lines:
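Caspase-3/7 induction was measured by Caspase-Glo 3/7 luminescence (30 min, room temperature) after a 17 hr compound exposure of wild-type HepG2 cells seeded at 2,000 per well and pre-incubated 5 hr.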

The nature of test [4]: Caspase-3/7 induction in CHO-K1 cells by small molecules, qHTS cell viability counter screen (AID 1346979). Further: nearly all actives have a fitted effect of over 35% in size. In a few lines:
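Wild-type CHO-K1 cells were seeded at 1,500 per well, rested 5hr at 37 C, then exposed to compounds in DMSO. After 16hr, CellTiter-Fluor reagent was added and fluorescence read 1hr later as the viability measure.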

A short description of test [5]: Caspase-3/7 induction in CHO-K1 cells by small molecules, qHTS assay (AID 1346980). Further: nearly all actives have a fitted effect of over 15% in size. The method, boiled down: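 Luminescent Caspase-Glo 3/7 read (30min, room temperature) quantified apoptosis induction. Cells were wild-type CHO-K1, treated with compound for 17hr at 37 C and 5% CO2.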
The nature of test [6]: Caspase-3/7 induction in HepG2 cells by small molecules, qHTS cell viability counter screen (AID 1346981). Further: series mostly up to about 92 µM; nearly all actives have a fitted effect of over 30% in size. In a few lines: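 Multiplexed with the caspase-3/7 assay: HepG2 cells, 16 hr compound treatment, CellTiter-Fluor viability detection by fluorescence.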
In test [7] the target is Nuclear receptor subfamily 1 group I member 2 (Homo sapiens) (UniProt O75469). As to the kind of experiment: Human pregnane X receptor (PXR) small molecule agonists, qHTS assay (AID 1346982). Further: nearly all actives have a fitted effect of over 35% in size. Further: potency means the concentration at half of the fitted maximal effect. In a few lines:
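We seeded PXR-Luc HepG2 cells in assay medium containing 5% charcoal-stripped FBS, added compounds 5 hr later, incubated 24 hr, and read luminescence with ONE-Glo reagent.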

Test [8] concerns the target Cytochrome P450 2D6 (Homo sapiens) (UniProt P10635). As to the kind of experiment: Cytochrome P450 Family 2 Subfamily D Member 6 (CYP2D6) small molecule antagonists: luciferase reporter qHTS assay (AID 1671196). Further: series mostly up to about 120 µM; nearly all actives have a fitted effect of over 50% in size. The method, boiled down:
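Luminescence (RLU), read 20 min after detection reagent, indicated CYP2D6 conversion of proluciferin to luciferin during a 1 h NADPH-dependent reaction at room temperature.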
On the technique in general: Reporter assays use an easily measured gene product as a stand-in for the process of interest.

Test [9] addresses Cytochrome P450 2C19 (Homo sapiens) (UniProt P33261). As to the kind of experiment: Cytochrome P450 Family 2 Subfamily C Member 19 (CYP2C19) small molecule antagonists: luciferase reporter qHTS assay (AID 1671197). Further: series mostly up to about 120 µM; nearly all actives have a fitted effect of over 65% in size. The method, boiled down: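 Luminescent readout of CYP2C19 activity: luciferin product detected 20 min after adding detection reagent. Before that, compound and enzyme-substrate mix preincubated 10 min at room temperature; NADPH-regenerating system started a 1 h, 37C reaction. Ketoconazole as positive control.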

For test [10], the target named is Cytochrome P450 2C9 (Homo sapiens) (UniProt P11712). As to the kind of experiment: Cytochrome P450 Family 2 Subfamily C Member 9 (CYP2C9) small molecule antagonists: luciferase reporter qHTS assay (AID 1671198). Further: series mostly up to about 120 µM; nearly all actives have a fitted effect of over 50% in size. In a few lines:
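Enzyme-substrate mix preincubated with compound 10 min at room temperature; reaction started with NADPH regeneration solution, 1 h 37C. Luminescent luciferin product read after 20 min detection reagent.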

The target in test [11] is Voltage-gated inwardly rectifying potassium channel KCNH2 (Homo sapiens) (UniProt Q12809). Description: Human Ether-a-go-go-Related Gene (hERG) channel small molecule antagonists: fluorescence cell-based qHTS assay (AID 1671200).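 Further: hERG-expressing U2OS cells given a thallium stimulus after FluxOR II dye loading; series mostly up to about 77 µM; nearly all actives have a fitted effect of over 50% in size.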 The method, boiled down: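 U2OS cells expressing the channel were plated at 1000 cells/well, incubated overnight at 37 C, then loaded with FluxOR II thallium-sensitive dye for 1 h at room temperature in the dark, with a further 10 min at room temperature before stimulation.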
Voltage-gated inwardly rectifying potassium channel KCNH2 (Homo sapiens), sequence (Q12809 whole entry, looked up): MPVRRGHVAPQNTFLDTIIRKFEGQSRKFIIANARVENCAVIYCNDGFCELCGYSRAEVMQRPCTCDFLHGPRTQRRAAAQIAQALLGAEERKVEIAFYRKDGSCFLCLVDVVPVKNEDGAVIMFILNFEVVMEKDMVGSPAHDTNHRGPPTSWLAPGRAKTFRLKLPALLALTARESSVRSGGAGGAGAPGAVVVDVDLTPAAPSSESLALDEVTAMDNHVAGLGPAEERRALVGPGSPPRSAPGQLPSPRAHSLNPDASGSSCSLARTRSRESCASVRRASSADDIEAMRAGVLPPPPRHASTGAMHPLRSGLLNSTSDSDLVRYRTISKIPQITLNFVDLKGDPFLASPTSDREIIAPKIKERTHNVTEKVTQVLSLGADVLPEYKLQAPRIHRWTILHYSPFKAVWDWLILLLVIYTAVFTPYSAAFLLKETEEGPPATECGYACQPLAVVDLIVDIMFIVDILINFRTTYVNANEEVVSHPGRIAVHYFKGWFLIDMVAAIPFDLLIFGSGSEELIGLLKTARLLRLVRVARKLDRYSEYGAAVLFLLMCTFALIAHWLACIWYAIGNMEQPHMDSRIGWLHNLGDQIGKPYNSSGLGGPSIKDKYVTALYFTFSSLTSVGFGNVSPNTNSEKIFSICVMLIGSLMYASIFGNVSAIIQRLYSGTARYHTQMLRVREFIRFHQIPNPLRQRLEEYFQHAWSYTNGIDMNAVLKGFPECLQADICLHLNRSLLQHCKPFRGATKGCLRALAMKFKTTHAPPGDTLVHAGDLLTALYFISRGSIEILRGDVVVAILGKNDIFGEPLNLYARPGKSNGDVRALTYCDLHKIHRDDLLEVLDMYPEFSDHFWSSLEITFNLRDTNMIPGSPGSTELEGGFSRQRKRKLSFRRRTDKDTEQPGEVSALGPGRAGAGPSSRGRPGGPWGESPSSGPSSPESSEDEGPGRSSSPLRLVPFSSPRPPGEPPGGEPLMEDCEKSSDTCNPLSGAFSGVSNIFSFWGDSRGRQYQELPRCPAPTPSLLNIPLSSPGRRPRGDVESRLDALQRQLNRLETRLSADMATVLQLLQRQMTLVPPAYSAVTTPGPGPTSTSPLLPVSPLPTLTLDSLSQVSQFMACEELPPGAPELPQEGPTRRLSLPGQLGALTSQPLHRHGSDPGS
(In general: hERG is a cardiac potassium channel; its block is linked to QT prolongation.)

The target in test [12] is Cytochrome P450 3A4 (Homo sapiens) (UniProt P08684). As to the kind of experiment: Cytochrome P450 Family 3 Subfamily A Member 4 (CYP3A4) small molecule antagonists: luciferase reporter qHTS assay (AID 1671201). In a few lines:
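P450-Glo CYP3A4 system with proluciferin substrate; compounds preincubated 10 min RT with enzyme-substrate mix, then NADPH regeneration added for 1 h RT. Detection reagent 20 min, luminescence read as relative luminescence units.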

Test [13] has as its target Nuclear receptor subfamily 1 group I member 2 (Rattus norvegicus) (UniProt Q9R1A7). As to the kind of experiment: Rat pregnane X receptor (rPXR) activation by small molecules, qHTS assay (AID 1346983). Further: nearly all actives have a fitted effect of over 20% in size. Further: potency means the concentration at half of the fitted maximal effect. As to conditions: rPXR luciferase reporter cells, One-Glo luminescence, 24 h; max activation: stronger effect = higher value. In a few lines:
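Luminescent readout (One-Glo luciferase, 30 min room temperature) followed 24 hr compound treatment at 37 C of rPXR cells plated 2,000 per well and preincubated 5hr; qHTS format with compounds delivered in DMSO.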

Test [14] concerns the target Nuclear receptor subfamily 1 group I member 2 (Homo sapiens) (UniProt O75469). Description: CYP3A4 induction through human pregnane X receptor (PXR) by small molecules, qHTS assay (AID 1346984). Further: nearly all actives have a fitted effect of over 40% in size. In a few lines:
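qHTS, concentration-response format: HepG2 DPX-2 line, PXR/CYP3A4-luc. Exposure 24 h, 37C. Substrate Luciferin-IPA 3uM final, 3 h. Detection One-Glo, 30 min RT.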

Test [15] shares this target. Description: Human pregnane X receptor (PXR) activation by small molecules, qHTS assay (AID 1346985). Further: nearly all actives have a fitted effect of over 40% in size. Further: potency means the concentration at half of the fitted maximal effect. The method, boiled down:
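DPX-2 cells (HepG2 co-transfected with a PXR response element and a CYP3A4-promoter luciferase construct) were seeded at 2,000 per well, rested 5 hr at 37C, then exposed to DMSO-dissolved compounds for 24 hr. Activation was read as luciferase luminescence.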

Test [16] has as its target Cytochrome P450 1A2 (Homo sapiens) (UniProt P05177). Description: Cytochrome P450 Family 1 Subfamily A Member 2 (CYP1A2) small molecule antagonists: luciferase reporter qHTS assay (AID 1671199). Further: nearly all actives have a fitted effect of over 50% in size. Further: potency means the concentration at half of the fitted maximal effect. On activity change, negative = inhibition: series mostly up to about 120 µM. The method, boiled down:
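CYP1A2 turnover of a luminogenic substrate was quantified after 1 h with NADPH regeneration at room temperature. Furafylline served as positive control.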

Structures are written as SMILES. Unmarked numbers belong to inactive results. Records with an inconclusive call do not appear. Activity calls are given as the source filed them. Unless noted, the call rests on the fitted dose curve; in most records, active means well fitted curve in the direction sought with a large enough effect in the repeat runs; inconclusive means weak or mixed curves; inactive means no such curve, though single readings can be large; an effect the other way counts as inactive or inconclusive.
On the % scale 0 is the no-effect control and ±100 the full control effect.

Cytochrome P450 3A4 (Homo sapiens), sequence (P08684 whole entry, looked up): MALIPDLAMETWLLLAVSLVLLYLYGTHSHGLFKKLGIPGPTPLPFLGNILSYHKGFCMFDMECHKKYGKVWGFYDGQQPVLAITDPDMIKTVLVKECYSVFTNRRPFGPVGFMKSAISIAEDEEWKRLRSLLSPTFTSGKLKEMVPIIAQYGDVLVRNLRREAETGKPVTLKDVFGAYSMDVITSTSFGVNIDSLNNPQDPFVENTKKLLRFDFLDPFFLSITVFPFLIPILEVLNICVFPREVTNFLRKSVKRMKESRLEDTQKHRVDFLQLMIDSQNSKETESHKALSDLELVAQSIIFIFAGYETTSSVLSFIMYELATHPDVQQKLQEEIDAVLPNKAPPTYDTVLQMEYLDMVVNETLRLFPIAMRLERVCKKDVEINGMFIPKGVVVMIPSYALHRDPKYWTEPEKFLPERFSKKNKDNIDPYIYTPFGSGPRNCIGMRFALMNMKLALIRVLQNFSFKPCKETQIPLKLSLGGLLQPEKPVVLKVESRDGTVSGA
Nuclear receptor subfamily 1 group I member 2 (Rattus norvegicus), sequence (Q9R1A7 whole entry, looked up): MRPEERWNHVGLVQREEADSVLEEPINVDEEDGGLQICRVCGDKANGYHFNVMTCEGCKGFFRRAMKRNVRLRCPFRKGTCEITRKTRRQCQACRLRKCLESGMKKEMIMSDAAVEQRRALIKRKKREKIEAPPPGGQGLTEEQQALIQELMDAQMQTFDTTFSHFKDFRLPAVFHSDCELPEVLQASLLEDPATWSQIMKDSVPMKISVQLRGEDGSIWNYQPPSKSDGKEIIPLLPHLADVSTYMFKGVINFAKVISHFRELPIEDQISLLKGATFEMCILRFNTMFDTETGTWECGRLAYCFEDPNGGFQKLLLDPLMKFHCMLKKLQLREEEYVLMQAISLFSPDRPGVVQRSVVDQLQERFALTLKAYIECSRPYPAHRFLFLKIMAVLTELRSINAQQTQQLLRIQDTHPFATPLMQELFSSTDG
Nuclear receptor subfamily 1 group I member 2 (Homo sapiens), sequence (O75469 whole entry, looked up): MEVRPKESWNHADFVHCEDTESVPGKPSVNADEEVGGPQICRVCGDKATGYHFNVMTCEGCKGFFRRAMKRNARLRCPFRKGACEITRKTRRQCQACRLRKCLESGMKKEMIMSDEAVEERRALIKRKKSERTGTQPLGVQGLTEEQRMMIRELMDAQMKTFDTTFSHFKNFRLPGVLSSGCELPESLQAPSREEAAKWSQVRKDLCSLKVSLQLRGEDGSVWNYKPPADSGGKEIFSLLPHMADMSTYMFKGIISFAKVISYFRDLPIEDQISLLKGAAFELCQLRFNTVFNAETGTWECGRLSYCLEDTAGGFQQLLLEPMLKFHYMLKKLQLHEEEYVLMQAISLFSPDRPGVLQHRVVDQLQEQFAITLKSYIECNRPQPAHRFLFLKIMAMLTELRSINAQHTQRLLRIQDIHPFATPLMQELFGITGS
Cytochrome P450 2C19 (Homo sapiens), sequence (P33261 whole entry, looked up): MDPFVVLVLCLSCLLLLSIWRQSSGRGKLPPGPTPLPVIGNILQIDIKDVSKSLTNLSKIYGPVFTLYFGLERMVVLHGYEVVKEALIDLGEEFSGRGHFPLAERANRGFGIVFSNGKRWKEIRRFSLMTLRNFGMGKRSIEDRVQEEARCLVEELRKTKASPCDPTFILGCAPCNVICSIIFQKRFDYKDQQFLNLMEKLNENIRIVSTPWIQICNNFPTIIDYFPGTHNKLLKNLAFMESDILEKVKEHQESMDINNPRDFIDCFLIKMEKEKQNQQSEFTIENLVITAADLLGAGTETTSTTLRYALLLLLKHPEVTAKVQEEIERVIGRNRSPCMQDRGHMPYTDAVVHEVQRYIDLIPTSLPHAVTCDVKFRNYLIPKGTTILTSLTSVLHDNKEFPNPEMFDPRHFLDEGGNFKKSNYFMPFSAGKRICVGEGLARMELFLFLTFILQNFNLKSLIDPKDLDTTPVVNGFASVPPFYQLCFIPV
Cytochrome P450 2D6 (Homo sapiens), sequence (P10635 whole entry, looked up): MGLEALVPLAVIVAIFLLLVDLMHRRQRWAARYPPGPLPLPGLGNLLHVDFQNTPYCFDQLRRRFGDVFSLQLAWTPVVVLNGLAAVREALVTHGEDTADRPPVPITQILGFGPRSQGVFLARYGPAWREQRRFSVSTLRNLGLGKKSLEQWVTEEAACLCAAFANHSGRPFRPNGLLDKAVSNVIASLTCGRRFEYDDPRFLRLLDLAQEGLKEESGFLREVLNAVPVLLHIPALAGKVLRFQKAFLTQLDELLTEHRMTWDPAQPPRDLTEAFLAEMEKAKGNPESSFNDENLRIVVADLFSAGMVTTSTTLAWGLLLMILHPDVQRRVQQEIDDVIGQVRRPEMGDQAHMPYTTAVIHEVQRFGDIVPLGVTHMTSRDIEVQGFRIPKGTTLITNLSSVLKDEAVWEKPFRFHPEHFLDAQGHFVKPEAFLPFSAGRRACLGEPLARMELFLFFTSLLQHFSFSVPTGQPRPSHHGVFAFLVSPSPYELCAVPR
Cytochrome P450 2C9 (Homo sapiens), sequence (P11712 whole entry, looked up): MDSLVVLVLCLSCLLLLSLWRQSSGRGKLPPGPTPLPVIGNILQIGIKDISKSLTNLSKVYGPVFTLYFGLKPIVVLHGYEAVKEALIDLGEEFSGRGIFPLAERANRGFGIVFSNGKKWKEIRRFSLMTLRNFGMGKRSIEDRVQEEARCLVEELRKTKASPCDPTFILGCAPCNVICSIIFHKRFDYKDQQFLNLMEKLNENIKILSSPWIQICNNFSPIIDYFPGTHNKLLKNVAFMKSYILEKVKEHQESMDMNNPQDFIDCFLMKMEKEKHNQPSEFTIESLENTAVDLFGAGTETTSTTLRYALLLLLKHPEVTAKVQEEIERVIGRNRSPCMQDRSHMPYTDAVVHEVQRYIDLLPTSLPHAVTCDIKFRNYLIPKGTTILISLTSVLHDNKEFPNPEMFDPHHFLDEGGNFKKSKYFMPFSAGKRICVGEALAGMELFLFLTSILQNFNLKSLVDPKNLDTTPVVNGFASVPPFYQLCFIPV
Cytochrome P450 1A2 (Homo sapiens), sequence (P05177 whole entry, looked up): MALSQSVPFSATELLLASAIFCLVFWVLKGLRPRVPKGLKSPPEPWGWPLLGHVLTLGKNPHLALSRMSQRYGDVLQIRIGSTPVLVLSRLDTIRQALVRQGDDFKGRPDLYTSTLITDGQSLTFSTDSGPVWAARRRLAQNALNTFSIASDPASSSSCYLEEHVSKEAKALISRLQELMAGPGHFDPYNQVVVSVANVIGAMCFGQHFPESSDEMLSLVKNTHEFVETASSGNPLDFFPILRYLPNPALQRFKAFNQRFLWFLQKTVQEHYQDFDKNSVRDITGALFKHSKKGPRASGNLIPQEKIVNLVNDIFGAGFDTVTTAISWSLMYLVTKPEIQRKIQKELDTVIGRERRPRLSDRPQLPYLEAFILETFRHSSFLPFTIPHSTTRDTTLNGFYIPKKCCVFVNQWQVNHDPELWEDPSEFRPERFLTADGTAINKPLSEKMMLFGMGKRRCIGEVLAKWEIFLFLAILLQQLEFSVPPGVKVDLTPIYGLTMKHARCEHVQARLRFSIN

Consider `CC(C)COC(=O)c1ccccc1O`, for which the molecule was called inactive in test [1], in [3], in test [5] and in test [6]. Further, the Potency entry in test [2], in test [4], in test [7], in test [8], in test [9] and in [10] was “inactive” throughout. Also, the Potency entry in [11] and in test [12] was “inactive” each time.

For the molecule `Nc1nc2c(ncn2CCC(CO)CO)c(=O)[nH]1`, the result in test [1], in test [3], in test [5] and in test [6] was inactive. For the same molecule, the Potency entry in [2], in test [4], in test [7], in test [14], in [15] and in test [8] was “inactive” throughout. Besides, the Potency result in [9], in test [10], in test [16], in test [11] and in test [12] was “inactive” each time. Further, in test [13], the max activation is 3.6%.

Regarding `OCC(CO)(CO)COCC(CO)(CO)CO`, the molecule was called inactive in test [1], in test [3], in [5] and in test [6]. The Potency entry in test [2], in test [4], in test [7], in test [8], in test [9] and in [10] was “inactive” throughout. Also, the Potency entry in [11] and in [12] was “inactive” each time.

For `CCC(=O)Nc1cccc(N)c1`, the outcome in test [1], in [3], in test [5] and in test [6] was inactive. Moreover, the Potency entry in test [2], in test [4], in [7], in test [8], in [9] and in test [10] was “inactive” throughout. Besides, the Potency result in [11] was “inactive”.

In the case of `C=C(C)C1CC=C(C)C(O)C1` (centres undefined), the result in test [1], in test [3], in test [5] and in test [6] was inactive. Also, the Potency entry in test [2], in test [4], in test [8], in test [9], in [10] and in test [11] was “inactive” each time. Besides, the Potency result in test [12] was “inactive”. Moreover, the Potency is 48.8 µM (active) in test [7] and 40.1 µM (active) in test [16].

For the molecule `NC(=O)c1ncn([C@@H]2O[C@H](CO)[C@@H](O)[C@H]2O)c1N`, the result in [1], in [3], in test [5] and in [6] was inactive. Besides, the Potency result in test [2], in test [4], in [7], in test [14], in test [15] and in test [8] was “inactive” each time. Besides, the Potency result in test [9], in test [10], in test [16], in [11] and in [12] was “inactive” throughout. The max activation in test [13] is 0.984%.

In the case of `C=C(C)C(=O)NCCCN(C)C`, the molecule was called inactive in [1], in test [3], in [5] and in test [6]. Moreover, the Potency entry in test [2], in test [4], in test [7], in [8], in test [9] and in test [10] was “inactive” in each case. Moreover, the Potency entry in [11] and in test [12] was “inactive” in each case.

In the case of `Cn1ccc2cc3c(cc21)CCN3C(=O)Nc1cccnc1`, the activation in test [1] is -0.003% [at 11.8 µM]. Further, the activity change, negative = cytotoxicity in test [2] was 0% [at 19 µM]; in [4], 5.05% [at 19 µM]; in test [6], 1.32% [at 19 µM]. In addition, the caspase activation in test [3] is 0.602% [at 19 µM]. For the same molecule, the caspase-3/7 activation in test [5] is -1.75% [at 19 µM]. Besides, the Potency in test [7] was 3.66 µM (active); in [13], 12.6 µM (active); in test [15], 12.6 µM (active). Besides, in test [14], the Potency result is “inactive”. In addition, the activity change, negative = inhibition in [8] was -16.8% [at 23.6 µM]; in [11], 2.6% [at 15.8 µM].

For the origin of these results see PubChem BioAssay (Tox21).
